# Source: the supplement of paper PMC4466140
# Molecular target: CaNbp2
# Assay: SPOT peptide array binding signal intensity (averaged, normalized) (arbitrary units (background-subtracted, floor 0; scale differs between SH3 domains)); higher = stronger binding of the SH3 domain to the peptide
# In short: (§1)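 Spot intensities were captured after detection with anti-GST antibody, an HRP-linked anti-mouse secondary and luminol, and quantified with Genespotter. The probes were GST-fused SH3 domains from four yeast species, produced in E. coli BL21(DE3), purified on glutathione Sepharose and incubated at 10 μg/ml overnight at 4°C on cellulose-bound synthetic 15-mer peptides with cysteines replaced by serines. Binding signal is the normalized, background-subtracted spot intensity averaged over replicates, and its arbitrary units differ between domains.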
row,Binder,SPOT peptide array binding signal intensity
1,VQPTAAPATPPRHIS,≤ 0

# Molecular target: CaRvs167
# Assay: as above
# In short: as §1
row,Binder,SPOT peptide array binding signal intensity
1,VQPTAAPATPPRHIS,462

# Molecular target: CaRvs167-3
# Assay: as above
# In short: as §1
row,Binder,SPOT peptide array binding signal intensity
1,VQPTAAPATPPRHIS,≤ 0

# Molecular target: CaSho1
# Assay: as above
# In short: as §1
row,Binder,SPOT peptide array binding signal intensity
1,VQPTAAPATPPRHIS,≤ 0

# Molecular target: CaSla1-D1-D2
# Assay: as above
# In short: as §1
row,Binder,SPOT peptide array binding signal intensity
1,VQPTAAPATPPRHIS,≤ 0

# Molecular target: CaSla1-D3
# Assay: as above
# In short: as §1
row,Binder,SPOT peptide array binding signal intensity
1,VQPTAAPATPPRHIS,≤ 0

# Molecular target: ScAbp1
# Assay: as above
# In short: as §1
row,Binder,SPOT peptide array binding signal intensity
1,VQPTAAPATPPRHIS,≤ 0

# Molecular target: ScBbc1
# Assay: as above
# In short: as §1
row,Binder,SPOT peptide array binding signal intensity
1,VQPTAAPATPPRHIS,1.75

# Molecular target: ScBem1-D1
# Assay: as above
# In short: as §1
row,Binder,SPOT peptide array binding signal intensity
1,VQPTAAPATPPRHIS,≤ 0

# Molecular target: ScBzz1-D1
# Assay: as above
# In short: as §1
row,Binder,SPOT peptide array binding signal intensity
1,VQPTAAPATPPRHIS,≤ 0

# Molecular target: ScBzz1-D2
# Assay: as above
# In short: as §1
row,Binder,SPOT peptide array binding signal intensity
1,VQPTAAPATPPRHIS,≤ 0

# Molecular target: ScCyk3
# Assay: as above
# In short: as §1
row,Binder,SPOT peptide array binding signal intensity
1,VQPTAAPATPPRHIS,≤ 0

# Molecular target: ScFus1
# Assay: as above
# In short: as §1
row,Binder,SPOT peptide array binding signal intensity
1,VQPTAAPATPPRHIS,≤ 0

# Molecular target: ScHof1
# Assay: as above
# In short: as §1
row,Binder,SPOT peptide array binding signal intensity
1,VQPTAAPATPPRHIS,0.5

# Molecular target: ScHse1
# Assay: as above
# In short: as §1
row,Binder,SPOT peptide array binding signal intensity
1,VQPTAAPATPPRHIS,≤ 0

# Molecular target: ScLsb1
# Assay: as above
# In short: as §1
row,Binder,SPOT peptide array binding signal intensity
1,VQPTAAPATPPRHIS,14.5

# Molecular target: ScLsb2
# Assay: as above
# In short: as §1
row,Binder,SPOT peptide array binding signal intensity
1,VQPTAAPATPPRHIS,≤ 0

# Molecular target: ScLsb3
# Assay: as above
# In short: as §1
row,Binder,SPOT peptide array binding signal intensity
1,VQPTAAPATPPRHIS,6740

# Molecular target: ScLsb4
# Assay: as above
# In short: as §1
row,Binder,SPOT peptide array binding signal intensity
1,VQPTAAPATPPRHIS,1970

# Molecular target: ScMyo3
# Assay: as above
# In short: as §1
row,Binder,SPOT peptide array binding signal intensity
1,VQPTAAPATPPRHIS,≤ 0

# Molecular target: ScMyo5
# Assay: as above
# In short: as §1
row,Binder,SPOT peptide array binding signal intensity
1,VQPTAAPATPPRHIS,≤ 0

# Molecular target: ScNbp2
# Assay: as above
# In short: as §1
row,Binder,SPOT peptide array binding signal intensity
1,VQPTAAPATPPRHIS,≤ 0

# Molecular target: ScPex13
# Assay: as above
# In short: as §1
row,Binder,SPOT peptide array binding signal intensity
1,VQPTAAPATPPRHIS,4

# Molecular target: ScRvs167
# Assay: as above
# In short: as §1
row,Binder,SPOT peptide array binding signal intensity
1,VQPTAAPATPPRHIS,1040

# Molecular target: ScSho1
# Assay: as above
# In short: as §1
row,Binder,SPOT peptide array binding signal intensity
1,VQPTAAPATPPRHIS,4.75

# Molecular target: ScSla1-D1-D2
# Assay: as above
# In short: as §1
row,Binder,SPOT peptide array binding signal intensity
1,VQPTAAPATPPRHIS,≤ 0

# Molecular target: ScSla1-D3
# Assay: as above
# In short: as §1
row,Binder,SPOT peptide array binding signal intensity
1,VQPTAAPATPPRHIS,≤ 0

# Molecular target: SpAbp1-D1
# Assay: as above
# In short: as §1
row,Binder,SPOT peptide array binding signal intensity
1,VQPTAAPATPPRHIS,≤ 0

# Molecular target: SpBbc1
# Assay: as above
# In short: as §1
row,Binder,SPOT peptide array binding signal intensity
1,VQPTAAPATPPRHIS,≤ 0

# Molecular target: SpBzz1-D1
# Assay: as above
# In short: as §1
row,Binder,SPOT peptide array binding signal intensity
1,VQPTAAPATPPRHIS,≤ 0

# Molecular target: SpBzz1-D2
# Assay: as above
# In short: as §1
row,Binder,SPOT peptide array binding signal intensity
1,VQPTAAPATPPRHIS,≤ 0

# Molecular target: SpCyk3
# Assay: as above
# In short: as §1
row,Binder,SPOT peptide array binding signal intensity
1,VQPTAAPATPPRHIS,≤ 0

# Molecular target: SpHof1
# Assay: as above
# In short: as §1
row,Binder,SPOT peptide array binding signal intensity
1,VQPTAAPATPPRHIS,0.5

# Molecular target: SpHof1-2
# Assay: as above
# In short: as §1
row,Binder,SPOT peptide array binding signal intensity
1,VQPTAAPATPPRHIS,0.25

# Molecular target: SpHof1-3
# Assay: as above
# In short: as §1
row,Binder,SPOT peptide array binding signal intensity
1,VQPTAAPATPPRHIS,15

# Molecular target: SpHse1
# Assay: as above
# In short: as §1
row,Binder,SPOT peptide array binding signal intensity
1,VQPTAAPATPPRHIS,≤ 0

# Molecular target: SpLsb1
# Assay: as above
# In short: as §1
row,Binder,SPOT peptide array binding signal intensity
1,VQPTAAPATPPRHIS,2

# Molecular target: SpLsb4
# Assay: as above
# In short: as §1
row,Binder,SPOT peptide array binding signal intensity
1,VQPTAAPATPPRHIS,4010

# Molecular target: SpMyo1
# Assay: as above
# In short: as §1
row,Binder,SPOT peptide array binding signal intensity
1,VQPTAAPATPPRHIS,≤ 0

# Molecular target: SpNbp2
# Assay: as above
# In short: as §1
row,Binder,SPOT peptide array binding signal intensity
1,VQPTAAPATPPRHIS,≤ 0

# Molecular target: SpPex13
# Assay: as above
# In short: as §1
row,Binder,SPOT peptide array binding signal intensity
1,VQPTAAPATPPRHIS,≤ 0

# Molecular target: SpRvs167
# Assay: as above
# In short: as §1
row,Binder,SPOT peptide array binding signal intensity
1,VQPTAAPATPPRHIS,1620

# Molecular target: SpSla1-D1-D2
# Assay: as above
# In short: as §1
row,Binder,SPOT peptide array binding signal intensity
1,VQPTAAPATPPRHIS,0.5

# Molecular target: SpSla1-D3
# Assay: as above
# In short: as §1
row,Binder,SPOT peptide array binding signal intensity
1,VQPTAAPATPPRHIS,≤ 0
